Compound activity as filed in PubChem BioAssay.
Rab9 promoter act = qHTS Assay for Rab9 Promoter Activators; Huh7 Rab9 promoter-luciferase reporter, luminescence, 24 h; Potency, µM (titrated, usually from 9.22 µM), actives largely listed as activators; hit rate 2.8% among 320,000; AID 485297, 2010; also: nearly all actives have a fitted effect of over 60% in size
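Quantitative HTS format; Huh7 Rab9-luciferase reporter cells (1500/well) receive compound 2 h post-plating, incubate 24 h at 37 °C, then get luciferase reagent for 10 min before luminescence reading.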
ELG1 genotox = qHTS screen for small molecules that induce genotoxicity in human embryonic kidney (HEK293T) cells expressing luciferase-tagged ELG1; HEK293T ELG1-luciferase reporter, luminescence, 16 h; Potency, µM (series often up to 46 µM), usual class: activators; hit rate 1.3% among 330,000; AID 504466, 2011; also: nearly all actives have a fitted effect of over 60% in size
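After overnight (16 hr) compound treatment at 37 °C, ELG1-luciferase HEK293T cells were lysed with ONE-Glo; luminescence quantified 30 min later at room temperature.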
SMN2 splice enh = qHTS Assay for Enhancers of SMN2 Splice Variant Expression | HEK293 SMN2-luciferase splicing reporter, luminescence, 30-36 h | Potency, µM (doses to about 46.1 µM), usual class: activators | hit rate 2.8% among 210,000; also: nearly all actives have a fitted effect of over 55% in size
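HEK293 cells carry an SMN2 minigene-luciferase reporter in which exon 7 inclusion puts luciferase in frame. Cells were seeded at 2000 cells/well, attached for 10-12 hours, then exposed to compounds for 30-36 hours at 37C before ONE-Glo luminescence.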
ELG1 repair inh = qHTS screen for small molecules that inhibit ELG1-dependent DNA repair in human embryonic kidney (HEK293T) cells expressing luciferase-tagged ELG1; HEK293T ELG1-luciferase reporter, luminescence, 16 h; DNA damage induced by 5-fluorouridine; Potency, µM (highest dose often 46.1 µM), hits mostly inhibitors; hit rate 2.3% among 330,000; AID 504467, 2011; also: nearly all actives have a fitted effect of over 55% in size
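In this reporter screen, reduction of luminescence relative to DMSO vehicle indicated activity. Compounds and 5-fluorouridine were added together to 2,000 cells per well, incubated for 16 hr at 37 °C, then developed with ONE-Glo.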
FLuc counter = qHTS profiling assay for firefly luciferase inhibitor/activator using purifed enzyme and Km concentrations of substrates (counterscreen for miR-21 project); Potency, µM (series often up to 57.5 µM), actives largely listed as inhibitors; Luciferin 4-monooxygenase (Photinus pyralis), P08659; purified FLuc, Km substrates, luminescence inhibition; hit rate 6.9% among 360,000; also: nearly all actives have a fitted effect of over 55% in size
Target sequence (P08659 whole entry, looked up): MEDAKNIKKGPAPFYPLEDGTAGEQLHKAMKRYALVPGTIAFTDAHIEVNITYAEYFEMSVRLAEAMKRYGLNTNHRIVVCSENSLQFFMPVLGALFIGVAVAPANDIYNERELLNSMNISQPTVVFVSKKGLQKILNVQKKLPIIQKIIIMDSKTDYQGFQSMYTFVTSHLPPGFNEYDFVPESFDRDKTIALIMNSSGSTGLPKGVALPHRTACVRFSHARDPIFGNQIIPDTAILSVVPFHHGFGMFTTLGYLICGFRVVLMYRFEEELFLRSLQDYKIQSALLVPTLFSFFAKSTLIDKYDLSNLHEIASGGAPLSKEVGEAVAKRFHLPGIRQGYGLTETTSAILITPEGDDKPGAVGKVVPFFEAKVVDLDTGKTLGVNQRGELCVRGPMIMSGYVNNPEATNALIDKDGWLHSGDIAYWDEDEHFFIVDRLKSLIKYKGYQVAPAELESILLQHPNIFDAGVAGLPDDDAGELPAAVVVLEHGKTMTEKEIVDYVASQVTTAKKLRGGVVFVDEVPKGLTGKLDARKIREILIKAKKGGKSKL
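Biochemical qHTS of compounds, final roughly 60 µM downward over six points, against 10 nM purified firefly luciferase using Km concentrations of substrates (10 uM D-luciferin, 10 uM ATP) in Tris acetate pH 7.5 buffer; luminescence output.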
NPC1 prom act = qHTS Assay for NPC1 Promoter Activators. Huh7 NPC1 promoter luciferase reporter, 24 h. Potency, µM (doses to about 9.22 µM), actives largely listed as activators. hit rate 2.4% among 320,000; also: nearly all actives have a fitted effect of over 60% in size
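Huh7 reporter cells (NPC1 promoter driving luciferase) are dosed with compound for 24 h at 37 °C, 5% CO2; luciferase detection reagent is then added and luminescence measured after 10 min at ambient temperature.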
Hits are given with their value; [ ] = remark or other dose. Sampled rows, rich in hits. Any-hit rate of the full collection: about 9.2%. Calls follow the shape of the dose curve; as a rule, active = well fitted curve in the direction sought with a large enough effect; inconclusive = small, poorly fitted or top-dose-only effect, or another doubt; inactive = no such curve, though single readings can be large; an effect the other way counts as inactive or inconclusive.

Screening O=[N+]([O-])c1cccc(S(=O)(=O)Nc2nc3ccccc3nc2Nc2cccc(S(=O)(=O)N3CCCCC3)c2)c1 returned Rab9 promoter act inactive, ELG1 genotox inactive, SMN2 splice enh inactive, ELG1 repair inh 2.1µM, FLuc counter inactive and NPC1 prom act inactive.
For CCc1ccc2c(c1)C1(NN=C(c3ccc(C)cc3)S1)C(=O)N2 (stereo not given) the results were Rab9 promoter act inactive, ELG1 genotox inconclusive, SMN2 splice enh inactive, ELG1 repair inh inconclusive, FLuc counter 27µM and NPC1 prom act inactive.
For Cc1nc(NC(=O)c2ccc(Br)s2)sc1C(=O)N(C)C the results were Rab9 promoter act 3.5µM, ELG1 genotox 9.2µM, SMN2 splice enh 11µM, ELG1 repair inh inconclusive, FLuc counter 7.6µM and NPC1 prom act 3.2µM.
For CCCCNC(=O)N(c1c(N)n(Cc2ccccc2)c(=O)[nH]c1=O)C1CCCC1 the results were Rab9 promoter act inactive, ELG1 genotox inactive, SMN2 splice enh inactive, ELG1 repair inh inactive, FLuc counter inactive and NPC1 prom act inactive.
Screening CCN1C(=O)CC(N2CCN(c3ccc(C(=O)c4ccncc4)cc3)CC2)C1=O (stereo not given) returned Rab9 promoter act inactive, ELG1 genotox inactive, SMN2 splice enh inactive, ELG1 repair inh 14.6µM, FLuc counter inactive and NPC1 prom act inactive.
`O=c1c2c(nc3c(-c4ccccc4)c[nH]n13)CCC2` gave Rab9 promoter act inactive, ELG1 genotox inactive, SMN2 splice enh inactive, ELG1 repair inh inactive, FLuc counter inconclusive and NPC1 prom act inactive.
`CCn1c(=NC(=O)c2ccco2)sc2cccc(F)c21` gave Rab9 promoter act inactive, ELG1 genotox 14.6µM, SMN2 splice enh 15.8µM, ELG1 repair inh inconclusive, FLuc counter 16.9µM and NPC1 prom act inactive.
For COc1cc(C(=O)O/N=C(\N)c2ccc([N+](=O)[O-])cc2)cc(OC)c1OC the results were Rab9 promoter act inactive, ELG1 genotox inactive, SMN2 splice enh inactive, ELG1 repair inh inconclusive, FLuc counter inactive and NPC1 prom act inactive.
Screening CC(=O)c1sc(-c2ccccn2)nc1C returned Rab9 promoter act inactive, ELG1 genotox inactive, ELG1 repair inh inconclusive, FLuc counter inactive and NPC1 prom act inactive.
Screening COc1ccc(-c2nc3sc(CCNC(=O)c4ccccc4C)c(C)n3n2)cc1 returned FLuc counter 17µM.
Screening C[C@@H]1COC(=O)[C@@H](CC(=O)OC(C)(C)C)C/C=C\C[C@H](CC(=O)NCCO)C(=O)N1 returned ELG1 genotox inactive and ELG1 repair inh inactive.
For Cc1ccc(S(=O)(=O)c2ncccc2N)cc1 the results were Rab9 promoter act inactive[1.84 µM], ELG1 genotox inactive, ELG1 repair inh inactive, FLuc counter inactive and NPC1 prom act inactive.
For CCCN(CCC)c1ccc(/C=C/c2ccc3cc(OCC)ccc3n2)cc1 the results were Rab9 promoter act 2.24µM, ELG1 genotox inactive, ELG1 repair inh inconclusive, FLuc counter 6.75µM and NPC1 prom act inconclusive.
CCOC(=O)c1sc(NC(=O)c2c(OC)cccc2OC)nc1C was read as Rab9 promoter act inactive, ELG1 genotox inactive, SMN2 splice enh inactive, ELG1 repair inh inactive, FLuc counter inactive[2.3 µM] and NPC1 prom act inactive.
COc1ccc(CCn2c(N)c(C(=O)NCc3ccco3)c3nc4ccccc4nc32)cc1OC was read as Rab9 promoter act inactive, ELG1 genotox inactive, SMN2 splice enh inactive, ELG1 repair inh 10µM, FLuc counter inactive and NPC1 prom act inactive.
`O=C(/C=C/c1ccccc1[N+](=O)[O-])NNC(=O)c1ccncc1` gave Rab9 promoter act inactive, ELG1 genotox inactive, ELG1 repair inh inactive and NPC1 prom act inactive.
For Cc1cc(=O)n2[nH]c(-c3ccc(F)cc3)cc2n1 the results were Rab9 promoter act inconclusive, ELG1 genotox inconclusive, SMN2 splice enh inactive, ELG1 repair inh inconclusive, FLuc counter 17µM and NPC1 prom act inconclusive.
Screening O=[N+]([O-])c1ccccc1N/N=C\c1ccccc1Cl returned Rab9 promoter act 2.8µM, ELG1 genotox inconclusive, SMN2 splice enh 7.9µM, ELG1 repair inh inconclusive, FLuc counter 0.67µM and NPC1 prom act inconclusive.
O=C(NCc1ccco1)c1ccc(-c2ccccc2Cl)o1 was read as Rab9 promoter act inactive, ELG1 genotox inactive, SMN2 splice enh inactive, ELG1 repair inh inconclusive, FLuc counter 17µM and NPC1 prom act inactive.
NCCOC[C@H](N)C(=O)O was read as SMN2 splice enh inactive[9.22 µM].
Screening CC1CCN(Cc2nc(-c3ccccc3)no2)CC1 returned Rab9 promoter act 2.82µM, ELG1 genotox 5.17µM, ELG1 repair inh inconclusive, FLuc counter 12µM and NPC1 prom act 2.82µM.
CCOc1ccc(S(=O)(=O)NCCC(=O)Nc2ccncc2)cc1 was read as Rab9 promoter act inactive, ELG1 genotox inactive, ELG1 repair inh inactive, FLuc counter inactive and NPC1 prom act inactive.
Screening COc1ccc(CCN2C(=O)c3cccnc3C2=O)cc1OC returned Rab9 promoter act inactive, ELG1 genotox inactive, SMN2 splice enh inactive, ELG1 repair inh inactive, FLuc counter inactive and NPC1 prom act inactive.
`Cc1[nH]n(-c2ccccc2)c(=O)c1N=Nc1ccccc1C(=O)O` gave Rab9 promoter act inactive, ELG1 genotox inactive, ELG1 repair inh inactive, FLuc counter 17µM and NPC1 prom act inactive.
Screening CCS(=O)(=O)N1N=C(c2cccs2)CC1c1cc2cc(C)ccc2nc1Cl (stereo not given) returned Rab9 promoter act inactive, ELG1 genotox inactive, ELG1 repair inh inactive, FLuc counter 17µM and NPC1 prom act inactive.
Screening COc1ccc(NC(=O)c2cc(-c3ccco3)on2)cc1OC returned Rab9 promoter act inactive, ELG1 genotox inconclusive, ELG1 repair inh inconclusive, FLuc counter inactive and NPC1 prom act inactive.
CCCc1nnc(NC(=O)CCC(=O)N2CCN(Cc3ccc(Cl)cc3)CC2)s1 was read as Rab9 promoter act inactive, ELG1 genotox inactive, ELG1 repair inh inactive, FLuc counter inactive and NPC1 prom act inactive.
Screening c1ccc(-c2csc(-c3ccncc3)n2)cc1 returned Rab9 promoter act inactive, ELG1 genotox inactive, SMN2 splice enh inactive, ELG1 repair inh inconclusive, FLuc counter 15µM and NPC1 prom act inactive.
For COCC(C)NC(=O)c1cc2c(=O)n3cccc(C)c3nc2s1 (stereo not given) the results were SMN2 splice enh inactive and FLuc counter inactive.
`CCOC(=O)Cn1c(=O)oc2cc(S(=O)(=O)N3CCN(c4cccc(Cl)c4)CC3)ccc21` gave SMN2 splice enh inactive and FLuc counter inactive.
